Measured values from the supplement of paper PMC12297408.
Several values for one entry are separate records, joined by “and”; a condition that tells them apart may be missing. Equal values may be shown once. A number with no mark means an inactive call.

System: Plasmodium falciparum NF54/iGP1_RE9H ulg8 stage V gametocytes
Assay: gametocyte viability (luciferase signal relative to DMSO control) (% of DMSO control); higher = less gametocytocidal activity, active = 50 or less
Conditions: exposure time: 72 h
Summary of the method: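 Stage V gametocytes of the NF54/iGP1_RE9Hulg8 line (day 12; ~2.5% gametocytemia, 3% hematocrit), in medium containing 0.5% Albumax II, were dispensed into 96-well plates with compounds spotted in nanolitre volumes from 10 mM DMSO stocks, for final concentrations of 10 µM or 1 µM in a single well each. After 72 h at 37 °C, 90 µl from each well was combined with 10 µl D-luciferin (30 mg/ml), and luminescence was measured on an IVIS Lumina II. Viability was expressed against the mean of the DMSO vehicle wells on the same plate.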

## O=C(NC1CCNCC1)c1n[nH]cc1NC(=O)c1c(Cl)cccc1Cl
concentration: 1 µM
  gametocyte viability: 99.2
concentration: 10 µM
  gametocyte viability: 69.7

## CCc1cccc(CC)c1NC(=O)N1Cc2[nH]nc(NC(=O)c3ccc(N4CCN(C)CC4)cc3)c2C1
concentration: 1 µM
  gametocyte viability: 109
concentration: 10 µM
  gametocyte viability: 68.7

## Cc1ccc(NC(=O)c2ccc(CN3CCN(C)CC3)cc2)cc1Nc1nccc(-c2cccnc2)n1 [Imatinib (Gleevec)]
concentration: 1 µM
  gametocyte viability: 104
concentration: 10 µM
  gametocyte viability: 110

## COc1cc2nccc(Oc3ccc(NC(=O)Nc4ccc(F)cc4F)c(F)c3)c2cc1OC
concentration: 1 µM
  gametocyte viability: 94.9
concentration: 10 µM
  gametocyte viability: 85

## Cn1cc(C2=C(c3ccc(Cl)cc3Cl)C(=O)NC2=O)c2ccccc21
concentration: 1 µM
  gametocyte viability: 97.8
concentration: 10 µM
  gametocyte viability: 112

## O=C(Cc1ccc(-c2ccc(OCCN3CCOCC3)cc2)cn1)NCc1ccccc1
concentration: 1 µM
  gametocyte viability: 99.7
concentration: 10 µM
  gametocyte viability: 113

## NC1(Cc2ccc(Cl)cc2)CCN(c2ncnc3[nH]ccc23)CC1
concentration: 1 µM
  gametocyte viability: 114
concentration: 10 µM
  gametocyte viability: 78.9

## COc1ncc(-c2ccc3nccc(-c4ccnnc4)c3c2)cc1NS(=O)(=O)c1ccc(F)cc1F
concentration: 1 µM
  gametocyte viability: 100
concentration: 10 µM
  gametocyte viability: 103

## Cn1c(=O)n(-c2ccc(C(C)(C)C#N)cc2)c2c3cc(-c4cnc5ccccc5c4)ccc3ncc21
concentration: 1 µM
  gametocyte viability: 96.8
concentration: 10 µM
  gametocyte viability: 104

## CCS(=O)(=O)c1cccc(-c2cc(C(=O)NC3CCN(C)CC3)c(C)c3[nH]c4ncc(C)cc4c23)c1
concentration: 1 µM
  gametocyte viability: 106
concentration: 10 µM
  gametocyte viability: 84.2

## CN1CC[C@H](c2c(O)cc(O)c3c(=O)cc(-c4ccccc4Cl)oc23)[C@H](O)C1 [Flavopiridol (Alvocidib)]
concentration: 1 µM
  gametocyte viability: 99.8
concentration: 10 µM
  gametocyte viability: 122

## CCN(CC)CCNC(=O)c1c(C)[nH]c(/C=C2\C(=O)Nc3ccc(F)cc32)c1C [Sunitinib Malate (Sutent)]
concentration: 1 µM
  gametocyte viability: 102
concentration: 10 µM
  gametocyte viability: 80.7

## Clc1ccc(C2(c3ccc(-c4cn[nH]c4)cc3)CCNCC2)cc1
concentration: 1 µM
  gametocyte viability: 112
concentration: 10 µM
  gametocyte viability: 76.9

## Cc1cnc(Nc2ccc(N3CCN(C)CC3)cc2)nc1Nc1cccc(S(=O)(=O)NC(C)(C)C)c1
concentration: 1 µM
  gametocyte viability: 91.9
concentration: 10 µM
  gametocyte viability: 66.6

## Cc1cc(Nc2cc(N3CCN(C)CC3)nc(Sc3ccc(NC(=O)C4CC4)cc3)n2)n[nH]1 [VX-680 (MK-0457, Tozasertib)]
concentration: 1 µM
  gametocyte viability: 97.5
concentration: 10 µM
  gametocyte viability: 84.3

## C[S+]([O-])c1ccc(-c2nc(-c3ccc(F)cc3)c(-c3ccncc3)[nH]2)cc1 (stereo not drawn)
concentration: 1 µM
  gametocyte viability: 97.2 and 103
concentration: 10 µM
  gametocyte viability: 109 and 105

## CN([C@@H](Cc1ccc(OS(=O)(=O)c2cccc3cnccc23)cc1)C(=O)N1CCN(c2ccccc2)CC1)S(=O)(=O)c1cccc2cnccc12
concentration: 1 µM
  gametocyte viability: 93.8
concentration: 10 µM
  gametocyte viability: 81.8

## O=c1c(-c2ccc(O)cc2)coc2cc(O)cc(O)c12 [Genistein]
concentration: 1 µM
  gametocyte viability: 95.5
concentration: 10 µM
  gametocyte viability: 83.9

## COc1cc2ncnc(Nc3cccc(Br)c3)c2cc1OC
concentration: 1 µM
  gametocyte viability: 95.6
concentration: 10 µM
  gametocyte viability: 114

## O=C1c2ccccc2-c2n[nH]c3cccc1c23
concentration: 1 µM
  gametocyte viability: 95.3 and 98.9
concentration: 10 µM
  gametocyte viability: 90.5 and 106

## CN(C)c1ccc(-c2nc3ncc(Cl)c(N4CCN(CC(=O)Nc5nccs5)CC4)c3[nH]2)cc1
concentration: 1 µM
  gametocyte viability: 82.4
concentration: 10 µM
  gametocyte viability: 101

## C#Cc1cccc(Nc2ncnc3cc(OC)c(OC)cc23)c1
concentration: 1 µM
  gametocyte viability: 103
concentration: 10 µM
  gametocyte viability: 96.4

## CCOc1cc2ncc(C#N)c(Nc3ccc(OCc4ccccn4)c(Cl)c3)c2cc1NC(=O)/C=C/CN(C)C [Neratinib (HKI-272)]
concentration: 1 µM
  gametocyte viability: 103
concentration: 10 µM
  gametocyte viability: 104

## COc1cc(Nc2ncc(F)c(Nc3ccc4c(n3)NC(=O)C(C)(C)O4)n2)cc(OC)c1OC
concentration: 1 µM
  gametocyte viability: 99.8
concentration: 10 µM
  gametocyte viability: 104

## CNC(=O)c1cc(Oc2ccc(NC(=O)Nc3ccc(Cl)c(C(F)(F)F)c3)cc2)ccn1 [Sorafenib (Nexavar)]
concentration: 1 µM
  gametocyte viability: 114
concentration: 10 µM
  gametocyte viability: 115

## CS(=O)(=O)CCNCc1ccc(-c2ccc3ncnc(Nc4ccc(OCc5cccc(F)c5)c(Cl)c4)c3c2)o1 [Lapatinib Ditosylate (Tykerb)]
concentration: 1 µM
  gametocyte viability: 102
concentration: 10 µM
  gametocyte viability: 98.2

## COC(=O)/C=C/c1cc(O)ccc1O [Erbstatin analog]
concentration: 1 µM
  gametocyte viability: 97.8
concentration: 10 µM
  gametocyte viability: 99.1

## CN1CCN(CCOc2cc(OC3CCOCC3)c3c(Nc4c(Cl)ccc5c4OCO5)ncnc3c2)CC1 [Saracatinib (AZD0530)]
concentration: 1 µM
  gametocyte viability: 94.4
concentration: 10 µM
  gametocyte viability: 92.2

## O=C1Nc2ccc(I)cc2/C1=C/c1cc(Br)c(O)c(Br)c1
concentration: 1 µM
  gametocyte viability: 92.1
concentration: 10 µM
  gametocyte viability: 90.5
